# From the supplement of paper PMC6555819
# Assays:
# Assay in all cases: PBM binding z-score (relative to random genomic background probes); higher = stronger binding; sequences stand for … in GC…GCGATTGACAGCGTAGAATGAAGG
# [1] = system: RARb homodimer (NR concentration 270 nM)
# Summary of the method: (§1)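 The probes on custom Agilent 4×180K protein-binding microarrays were double-stranded, with 34-nt variable regions bearing direct-repeat seeds, single-nucleotide variants, half-site ablations and random human genomic background sequences. Incubation lasted 1 h with ligand-free nuclear receptor dimers in PBS pH 7.4, 2% milk, 0.02% Triton X-100, 1 mM DTT, 0.2 mg/mL BSA and 0.4 mg/ml salmon testes DNA. Antibodies against each partner (one per run) detected bound dimers, and fluorescence scans were regression-normalized. Binding z-scores take the random background probes as reference.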
# [2] = system: RARg:RXRa (NR concentration 270 nM, RXRa partner concentration 90 nM)
# Summary of the method: as §1
# [3] = system: RARg homodimer (NR concentration 270 nM)
# Summary of the method: as §1
# [4] = system: RXRa DBDmut IVT, anti-RXR (DBD mutation: RXRa K156A/R161A, NR concentration 90 nM)
# Summary of the method: as §1
# [5] = system: RXRa homodimer (NR concentration 180 nM)
# Summary of the method: as §1
# [6] = system: THRa:RXRa (NR concentration 90 nM, RXRa partner concentration 90 nM)
# Summary of the method: as §1
# [7] = system: THRa homodimer (NR concentration 90 nM)
# Summary of the method: as §1
# [8] = system: VDR homodimer (NR concentration 270 nM)
# Summary of the method: as §1
Sequence,PBM binding z-score [1],PBM binding z-score [2],PBM binding z-score [3],PBM binding z-score [4],PBM binding z-score [5],PBM binding z-score [6],PBM binding z-score [7],PBM binding z-score [8]
ATATTTAGGTTAAGGGTCATTCAGGTTGGTTCGC,4.22,4.81,3.84,2.51,5.68,3.95,3,5.16
AGTCAAAGTGCAGGACGAGGTAACGTAAAGCACG,0.382,0.878,1.15,-0.269,0.45,2.23,0.449,0.0328
CGGAGTAGGTTATGGGGCATTCAGGCAACGGTGA,1.26,0.544,0.721,-0.446,0.668,0.705,0.801,0.416
CAAACTAGGTCACGAAAGGTCACAGTCGAATGAC,6.08,7.72,8.69,2.05,7.64,5.11,3.05,2.77
TCATATAGGTAAAGGTGCAAGTCGAACGATATGA,0.0991,0.803,0.522,0.75,1.18,0.151,-0.746,0.385
TCTATTCGTTGAAGGGCAACCGACGAGTCCGTTT,1.39,0.744,0.769,1.49,0.993,0.507,0.017,1.27
CCTACTGGGACATCAGGTCATTGATATCAACGTT,2.48,1.91,1.87,0.77,1.54,3.23,3.41,2.42
AGAATGAAGTTAAGATCAGGGAAACAGAATACAT,-0.296,0.141,0.297,-0.544,0.166,0.135,-0.599,-0.0314
CGTCCAAGGTCAGCAGGTCGGTGAAAGCGACGTG,4.14,5.49,6.04,2.37,4.37,3.57,1.92,1.3
TGGAGTAGGTTAGTCGGGGCATTCAGCCAACATA,1.41,0.219,0.355,-0.608,0.023,1.48,0.985,1.24
GGAACGAGGGCATTCGAGTTGATACCATGGCGAT,0.873,1.26,1.46,3.31,0.823,3.34,-0.337,3.45
CCAGACAGGTGAAAGGTTACTCAGTCTGGTACGC,1.91,3.02,1.52,0.385,4.22,1.72,0.13,0.149
ACTAGTTGGTCAGCTGAGGCCACACACAATTCGG,1.35,0.493,1.14,0.0642,0.0882,3.64,1.45,0.0276
CGTCGAAGGTCAAGGTCAGTGAAAGAGACTCGAA,5.05,6.76,7.33,2.59,6.08,3.98,2.07,1.98
CATACTAGGTCACGAAAGGTCAAAGTCGAATGAC,5.99,7.94,8.68,2.83,8.69,5.16,2.91,4.71
CCTTGGAGGACAGAAGGTCAGAGCTGTCCGCTTT,3.56,3.54,3.38,0.276,1.95,2.22,0.0306,0.62
TCTTGTAGATCAACAGGAGGTTAAGTAAGATCGA,0.766,1.15,0.284,0.388,1.02,1.78,-0.391,-0.26
AGTCAAAGTTCACTAGGTAAGGTAAGATTCAGCT,3.88,4.78,6.02,4.18,3.95,2.51,1.03,3.36
CCGACTGGGGCAGAAAGTTTACCATACCATCCGG,0.899,-0.0805,0.478,-0.44,-0.178,-0.72,-0.708,0.157

Sequence,PBM binding z-score [1],PBM binding z-score [2],PBM binding z-score [3],PBM binding z-score [4],PBM binding z-score [5],PBM binding z-score [6],PBM binding z-score [7],PBM binding z-score [8]
TCTGCTAGGTCAACGATGGTCTGCTAATCTGCTA,2.72,3.69,4.4,0.993,2.25,2.6,0.712,-0.658
CAAACTAGGTCAAAGGTTAAAGTCGAGCCAACCA,3.86,7.3,5.26,2.59,8.93,4.29,1.04,1.6
TCTTGTAGATCAACAGGAGGTTAAGATAGATCGA,0.539,1.16,0.391,0.496,1.04,0.854,-0.513,-0.27
CCGACTGGGGCATCAGGTTACCATAAGCCAGCCC,0.867,0.461,0.586,-0.734,0.214,0.994,0.484,-0.423
ACTCGGAGGACAAAGGTCAGTGCTACGCCAGTGA,4.71,5.37,4.99,1.36,4.26,3.38,0.657,1.11
CCTACTGGGCCATAAAGGTCATTGATGCCGATAA,4.17,4.52,3.88,0.623,4.73,3.05,0.441,2.92
ATATGTAGGTTAGCTGGGGTCATTCGGACTAGGC,3.59,4.28,2.86,2.17,5.36,5.12,3.5,5.38
TCTTGTAGATCAACAGGAGGTGAAGAAAGATCGA,0.000947,0.381,0.0903,0.184,0.315,0.726,-0.344,-0.884
CTCGACAGGTCGGTTGAGGTGAGTATACGGATAA,0.715,0.769,0.825,-0.127,0.289,4.41,1.11,0.012
CGTCAAAGTTTAAGGTAACGTAACAGAAAGCAGC,0.852,0.923,1.7,1.29,0.482,3.1,3.1,-0.0381
ACTAGCAGGCCAACGGTCACTCAAGATTAGTCCG,1.57,0.906,1.57,-0.139,0.345,-0.135,-0.434,-0.593
TATACAGGGTTAAAGGCCAGAGTACGAATGTCGA,1.55,2.41,1.59,0.596,3.28,1.56,0.124,0.851
CAGCCTAGGTCAGGGCCAGTATAGGAGGAACGTT,2.58,3.08,3.8,-0.416,1.54,2.11,0.526,-0.18
GCTAGTTGGTCTGTAAAAGGTCACACACCGGTCG,5.02,5.01,4.62,0.681,5.65,3.52,1.78,1.81
CAAACTAGGTGAAGGTCAAAGTCGGTTTGTGCCA,3.92,4.07,4.37,1.5,4.34,3.14,0.696,2.23
TAGCCTACGTCATTGGGCCAGTATAGTACGCATC,-0.397,-0.281,-0.0336,-0.739,-0.232,-0.688,-0.62,-0.718
GTACCAAGGTGAATATGTCGTTGATGAGTAGGCG,0.432,0.746,0.888,-0.0689,0.5,1.34,0.837,0.112
TCGAGTAGGTTAGCGGCATTCAGAATGGCGTCGA,-0.725,-0.482,-0.458,-0.267,0.000996,-0.647,-0.985,-0.691
AGTCAAAGTTCATCTAGGTAGCGTAAGATATGCT,3.79,5.6,5.81,4.63,4.48,2.62,-0.478,5.34

Sequence,PBM binding z-score [1],PBM binding z-score [2],PBM binding z-score [3],PBM binding z-score [4],PBM binding z-score [5],PBM binding z-score [6],PBM binding z-score [7],PBM binding z-score [8]
CCTACTGGGCCATCAGGTCGTTGATATCAACGTT,0.879,0.238,0.401,0.0318,0.133,1.42,1.06,0.424
CTACCAAGGTGAGCAAGGTCGTTGATTACTATTC,1.65,0.951,0.78,0.939,1.03,2.77,1.29,1.42
CAGCCTAGGTCCGGGCCAGTATAGGAGGAACGTT,-0.676,-0.685,-0.755,-1.37,-0.779,-0.819,-1.03,-0.835
CGTGAAAGTTCAACTAAGGTAACGTAAAGCACGC,4.13,5.55,6.12,4.76,4.3,5.32,1.64,3.71
CTCGAAAGGTCGGTTGAGGTGAGCATACGGATAA,2.57,3.04,2.99,0.598,2.33,5.04,1.56,0.64
CTACCAACGTGAACAAGGTCGTTGATTACTATTC,1.42,0.533,0.432,1.53,0.896,1.82,1.41,1.88
CCTTACGGGTCACTGACCGGTTATAGCATTTGGA,3.25,5.43,4.56,1.45,4.82,2.56,0.389,0.995
CCTCGGAGGACAACAGGAGGTCAGAGGTGCCAGA,3.4,3.47,3.16,-0.191,2.1,2.88,0.822,1.13
CTACAAAGGTGAACAAGGTCGTTGATTACTATTC,3.33,3.64,3.01,1.76,3.64,3.69,1.37,2.51
CTTATTAGTTGACCATAAGGGCAACCGAAGCTCG,2.23,1.24,1.13,0.578,0.722,2.04,1.36,0.553
GCGACTGGGGCGTCAGCAGGTTACCATAACTTAA,0.457,0.162,-0.368,-0.119,0.154,0.661,-0.199,-0.488
CGTCCAAGGTCAATGCTACGTCAGTGAAAGCATT,4.04,5.67,6.18,3.58,4.83,3.53,1.75,2.18
ACAGACAGGTGAGTGAAGGGAACTCAGCTGGACG,-0.231,0.199,0.0505,-0.777,0.39,0.0282,-0.679,-0.331
TCAGACAGGTGAGGGTAACTCAGGTACGCAGTCG,0.992,0.551,0.485,0.971,0.746,2.35,0.442,0.115
GGAACGAGGGCAAAGTTGGTAGCATCTGTCGACG,1.14,1.46,1.52,2.47,1.14,1.09,-0.0808,1.46
AGGACGAGGGCAATGAGTTGATAGCACGGGTGGC,1.44,1.21,1.88,2.22,0.924,1.08,0.181,3.41
TCTCGGAGGACACGAAGGTCAGAGCGTTCCAGAG,3.79,3.32,3.84,0.548,1.94,2.99,0.835,1.2
AGAATAAGGTTATTAAGATCAGGGAATTGCGGTC,1.1,1.39,1.13,1.47,1.58,2.42,0.933,0.967
